# An excerpt weighted towards active compounds, which were near 2.7% of everything screened.
# KDM5B inh – Primary screen for KDM5B Histone Demethylases FDH-coupled qHTS; Lysine-specific demethylase 5B (Homo sapiens), Q9UGL1; KDM5B demethylase, FDH-coupled NADH fluorescence (FDH is formaldehyde dehydrogenase); Potency, µM (series often up to 57.7 µM), most hits filed as inhibitors; 220,000 compounds, 2.6% hits; AID 1347165, 2019; active means well fitted inhibition curve with a large enough effect; inconclusive means small, poorly fitted or top-dose-only effect; inactive means no such curve, though single readings can be large or run the other way; further: potency means the concentration at half of the fitted maximal effect; 0% is about no effect; nearly all actives have a fitted effect of over 70% in size
#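 Inhibition is measured as reduced NADH fluorescence generation from FDH coupling to formaldehyde release. Truncated KDM5BΔAP at 200 nM final acts on H3K4me3 peptide (12.5 µM in substrate mix) in pH 7.5 HEPES buffer with Tween-20, 30 min, room temperature.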
# IP6K1 inh – Primary qHTS assay for small molecule inhibitors of Inositol hexaphosphate kinase 1 (IP6K1); Inositol hexakisphosphate kinase 1 (Homo sapiens), Q92551; IP6K1 kinase, ADP-Glo luminescence, 2 h; active compounds read low; activity change, % (series mostly up to about 58 µM); 140,000 compounds, 0.81% hits; in the data active means activity change below about -25%; further: on the % scale 0 is the no-effect control and ±100 the full control effect
#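 ADP-Glo luminescence measures ADP made by human IP6K1 during a 2 h RT reaction with ATP/IP6 (mix at 1.3 mM/130 uM); top library doses 57.5 and 19.1 uM final.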
# * = called active by the depositor; i = inactive; ? = inconclusive; nt = not tested or not shown.
SMILES,KDM5B inh,IP6K1 inh
O=C(NCc1ccc(F)cc1)C1(c2ccc(Cl)cc2)CCOCC1,nt,-1
COc1ccc(-c2nc(-c3nnn4c3COC(c3ccc(C)cc3)C4)no2)cc1OC (stereo unspecified),14µM*,6
COc1ccc(C(=O)N2CCC3(CC2)N=C(c2ccc(Cl)cc2)NO3)cc1,32µM*,-1
Cn1c(SCC(=O)Nc2ccc(NC(=O)c3ccccc3)cc2)nnc1-c1ccncc1,i,nt
Fc1ccc(Nc2nc3nonc3nc2N2CCC(Cc3ccccc3)CC2)cc1,i,nt
Cc1nc(C)c(C(=O)N2CCC(N3CC4CC(C3)[C@H]3CCCC(=O)N3C4)CC2)s1 (stereo partly specified),16µM*,9
COC(=O)CNC(=O)c1nc(-c2cccc(C(F)(F)F)c2)c2cnccn12,28µM*,0
COC(=O)NC1CCCN(Cc2cccc(-c3ccc(C)c(Cl)c3)c2)C1 (stereo unspecified),nt,-10
O=S(=O)(NC1=NCN(CCc2ccccc2)CN1)c1ccccc1,i,nt
Cc1ccccc1CN1CCc2nc(C(=O)NCCOc3ccccc3)oc2CC1,32µM*,1
CCOC(=O)c1cc2c(=O)n3ccccc3nc2n(Cc2ccco2)c1=NC(=O)c1ccc(C)c(C)c1,?,-7
Cc1ccc2c(=O)cc(C(=O)Nc3ccc(S(N)(=O)=O)cc3)oc2c1C,i,nt
CCCCOC(=O)N1CCC(=O)N(CC)C[C@H]2COc3cc(OC)ccc3[C@H]21,nt,11
COc1ccc(C(=O)NNC(=O)CCC(=O)Nc2ccc(C)cc2C)cc1,i,nt
COCC1CCN(C(=O)[C@@H]2CN(c3cnccn3)C[C@H]2COC)CC1,25µM*,5
CNC(=O)c1nn(CC(=O)N(C)C2CCCCC2)c(=O)c2ccccc12,i,nt
COc1ccc(Nc2ccnc(N3CCC(NC(=O)c4cccc(OC)c4)CC3)n2)cc1,nt,-1
CCCCc1c(C)nn(-c2nc(CC(=O)Nc3cccc(C(C)=O)c3)cs2)c1C,i,nt
O=C(CSc1nc2ccccc2o1)Nc1cccc2ccccc12,i,nt
CCC(=O)c1ccc(OC)c(Cl)c1,i,nt
COc1ccc(OCC2(C)COc3ccc(C(=O)NCc4cccc(F)c4)cc3N2)cc1 (stereo unspecified),32µM*,10
COc1ccccc1N1CCN(c2ccc(NC(=O)c3ccc(C)cc3)cc2C(=O)O)CC1,i,8
CC(C)CCN1CCc2c(n(CCOc3ccccc3)n(-c3ccccc3)c2=O)C1,?,-10
O=C(c1cc(-c2ccccc2F)cc2c1OCCN2Cc1cccnc1)N1CC(O)C1,40µM*,-15
CNC(=O)c1cc(-c2ccc(N3CCOCC3)cc2)cc2c1OCCN2Cc1cccnc1,i,-8
SMILES,KDM5B inh,IP6K1 inh
COC(=O)CNC(=O)c1nc(-c2ccc([S+](C)(=O)[O-])cc2)c2cnccn12,25µM*,-17
CN(C)C(=O)c1[nH]cnc1C(=O)NCC(C)(C)C,i,nt
Cc1ccccc1N(C)C1CN([S+](=O)([O-])c2cccs2)C1,i,9
Cc1cc(C)n(CCC(=O)N[C@@H]2CN(Cc3ccccc3)C[C@H]2CN(C)C)n1,i,-3
Cc1cc2c(-c3ccccc3F)nc(-c3c(C)noc3C)cc2[nH]1,35µM*,-12
CCOc1ccc(CC(=O)N2CCC[C@H]2c2nc(-c3ccc(OC)c(OC)c3)no2)cc1OCC,i,0
O=c1c2nc(N3CCC(c4ccccc4)CC3)ccc2ncn1C1CC1,35µM*,3
CN1CC2(CCCN(CC3CC3)C2)c2cc(C(=O)Nc3ccn(C)n3)ccc21 (stereo unspecified),?,39
Cc1noc(C)c1-c1nccc2c(=O)cc(-c3ccccn3)oc12,28µM*,-10
O=C(CCC1CCN(C(=O)c2ccccc2)CC1)N1CCC(Cc2ccccc2)CC1,i,16
COc1cc(/C=C(/C#N)C(=O)c2c(Cl)cccc2Cl)cc(OC)c1OC,i,nt
COc1cc(F)ccc1-c1ccc2c(n1)c(=O)ncn2CC1CC1,?,17
Cc1ccsc1CNC(=O)/C=C/c1ccncc1,i,nt
CC1(C)C(=O)N(Cc2ccccc2)[C@H]2CN(c3ccnc(N4CCOCC4)c3)C[C@@H]2[S+]1(=O)[O-],i,8
COc1ccc(CCc2nc3nccc(-c4ccc5c(c4)OCCCO5)n3n2)cc1OC,?,3
Cc1cccc(NC(=O)CCC2CCCC2)c1C,i,nt
COC[C@@H]1CN(c2cnccn2)C[C@H]1C(=O)NCc1ccccc1OC,22µM*,19
COc1ccc(-c2cnc3[nH]cc(CC(=O)NCc4cccnc4)c3c2)cn1,?,-16
CCOC(=O)CN(CC(=O)NC(=O)NC)CC(C)C,i,nt
CCCCN(CCCC)C(=O)Cn1cnc2c1c(=O)n(C)c(=O)n2C,i,nt
COC(=O)c1cccc(CN2C[C@@H]3C(C)(C)COc4ccc(OC)cc4[C@]3(CO)C2)c1,nt,8
CN(C)c1ccc2ncc(Nc3ccccc3-c3ccccc3)n2n1,i,-18
Cn1nc(C(=O)NCC(=O)N2CCCCCNC(=O)CC2c2ccccc2)c2ccccc21 (stereo unspecified),28µM*,-13
O=C(Cc1ccc(F)cc1)NCc1nnc2ccc(-c3ccc(Cl)cc3)nn12,?,14
O=C(O)c1ccc2n[nH]nc2c1,i,nt
SMILES,KDM5B inh,IP6K1 inh
O=C(CCc1cccs1)Nc1ccc(N2CCOCC2)cc1,i,nt
O=C(C1CCN(S(=O)(=O)Cc2c(F)cccc2Cl)CC1)N1CCCC1,i,nt
CC(C)C(=O)NCC1CN(Cc2ccccc2)C(=O)c2c(ccnc2-c2ccc(OCC(=O)O)cc2)O1 (stereo unspecified),?,7
O=C(NCCc1ccccc1F)c1nc2sccn2c1-c1cccc(C(F)(F)F)c1,nt,5
Cc1ccc(Nc2ccnc(N3CC4CCC(C3)N4CC(F)(F)F)n2)cc1,?,27
CC1C(=O)CCN(C)C1C (stereo unspecified),i,nt
O=C1Cc2c(-c3ccc(C(=O)N4CCOCC4)cc3)n[nH]c2CN1Cc1ccccc1,i,10
COCCNC(=O)c1ccc2c(c1)N(C)C(CC(=O)NC1CCOCC1)CO2 (stereo unspecified),32µM*,-3
O=C(Nc1ccc(Cl)cc1Cl)c1cccn2cncc12,i,3
NC(=O)c1ccc(COC(=O)C23CC4CC(CC(Cl)(C4)C2)C3)c([N+](=O)[O-])c1,i,nt
Cc1ccc(C(=O)COc2cccn3c(=O)c(-c4cc(C)n(-c5ccccc5)n4)c(C)nc23)cc1,?,5
Cc1noc(C)c1CC(=O)N1CCCC2(C1)Nc1cccnc1NC2=NCc1ccccc1 (stereo unspecified),28µM*,12
CC(C)c1ccc(CNC(=O)c2noc(-c3ccc4c(c3)OCO4)n2)cc1,25µM*,-7
COc1ccc(-c2ccnc(N[C@H]3CO[C@H]4[C@@H]3OC[C@@H]4NC(=O)CC3(CC(=O)O)CCCC3)n2)cc1,28µM*,-15
O=C(N/N=C/c1c(Cl)cccc1Cl)c1cccs1,i,nt

# Compound activity from PubChem BioAssay.
